# Source: PubChem BioAssay (several laboratories)
# CHOP inh – CHOP inhibition in unfolded protein response | CHO-K1 CHOP-promoter luciferase, tunicamycin-induced, 15-18 h | inhibition, % at 10 µM | 220,000 compounds, 3.8% hits;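 active = compounds that reduced the stress-induced luciferase reporter signal by more than about 70% of percent inhibition, limit read from the data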
# WT yeast gro inh – growth inhibition of WT yeast, mitochondrial fusion screen. mitochondrial fusion phenotypic screen, WT strain. inhibition, % at 10 µM. AID 1362. 190,000 compounds, 2.1% hits; in the data active = inhibition above about 58%; tested in S. cerevisiae
# Lmaj promast – reduces viability of Leishmania major promastigotes; resazurin fluorescence viability; inhibition, % at 10 µM; 200,000 compounds, 9% hits; AID 1063; in the data active = inhibition above about 50%;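 note: promastigotes grown with compound for 44 hours at 28 °C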
# RAM inhibit – yeast RAM network inhibition. S. cerevisiae dse1pr::URA3 reporter, 5-FOA growth OD615, 2 d; analog-sensitive cbk1-as2 kinase mutant strain. inhibition, % at 50 µM. 190,000 compounds, 1.8% hits. AID 868;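 active = inhibition above a set limit, 3 SD over mean compound inhibition, cut at about 8.4% in these data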;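 note: inhibition rescues growth on 5-FOA so higher OD means more RAM inhibition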
# L major 1uM – L. major promastigote growth inhibition, 1 uM repeat; shares compounds with Lmaj promast; resazurin fluorescence, 48 h; inhibition, % at 1 µM; 1,100 compounds, 13% hits; AID 1258;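 active = inhibition above about 50% in both repeat tests, limit read from the data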
# CHOP inh conf – confirmation of CHOP induction inhibitors; CHO-CHOP promoter luciferase reporter, tunicamycin-induced, luminescence; inhibition, % at 10 µM; shares compounds with CHOP inh; 2,100 compounds, 45% hits;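 active = mean of three repeat readings of reporter signal inhibition above a set limit, cut at about 70% in these data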
# Numbers stand for hits; i = inactive; nt = not tested or not shown. A selection: hits, their analogues and other compounds. The true share with any hit is near 13%.
SMILES,CHOP inh,WT yeast gro inh,Lmaj promast,RAM inhibit,L major 1uM,CHOP inh conf
CCOc1ccc(S(=O)(=O)NC(C)(C)C)cc1-c1nc2c(C(C)(C)C)nn(C)c2c(=O)[nH]1,81.3,i,70.8,i,i,nt
CNC(=O)COC(=O)/C=C/c1c(C)nn(-c2ccccc2)c1C,i,i,i,i,nt,nt
CC1=CC(C)(C)Nc2ccc(OC(=O)c3ccco3)cc21,nt,i,101,i,i,i
Cc1ccnc(NC(c2ccsc2)c2ccc3ccc(C)nc3c2O)c1 (stereo unspecified),i,i,i,i,nt,nt
Cc1cc(C)c(C(CC(=O)c2cccs2)C(C#N)C#N)c(C)c1 (stereo unspecified),103,i,92,i,i,i
Cc1ccc(C(C)C)c(OCc2nn(CC(=O)c3ccc(Cl)cc3)c3[n+]2CCCCC3)c1,i,i,98.0,i,i,nt
O=C(c1ccc2c3c(cccc13)CC2)C1CCCN(C(=O)c2ccc[n+]([O-])c2)C1 (stereo unspecified),i,nt,nt,nt,nt,nt
Cc1ccc(/C=C2\SC(=S)N(C3CCS(=O)(=O)C3)C2=O)o1 (stereo unspecified),i,i,i,i,nt,nt
FC(F)(F)c1nnc(-c2ccccc2)nc1Sc1ccccc1,109,i,52,i,i,i
c1ccc2c(-c3c[nH]c4ccccc34)c3ccccc3nc2c1,98,79,55,i,i,i
CCCCNC(=O)CCn1c(=O)c2ccccc2n(Cc2ccc(F)cc2)c1=O,i,i,i,i,nt,nt
CCOC(=O)C1=C(c2ccccc2)O/C(=C(/C#N)C(F)(F)F)S1,97,i,74,i,i,113
O=P(CCCCCCCCCP(=O)(c1ccccc1)c1ccccc1)(c1ccccc1)c1ccccc1,100,i,93,i,i,i
COc1ccc(/C=C/C(=O)OCC(=O)NC(=O)NC(C)(C)C)cc1,i,i,i,i,nt,nt
CCOc1ccc(CN(CCC#N)C(=S)NC(=O)c2ccccc2)cc1,i,i,i,i,nt,nt
C=CCNC(=O)/C(C#N)=C/c1ccc(SC)cc1,i,i,i,i,nt,nt
COc1ccc(CCn2c(C3CCCCC3)nc3c(c(=O)c4ccccc4n3C)c2=O)cc1,100.2,nt,nt,nt,nt,i
C=CCc1cc(C)ccc1OCCn1ccnc1,i,i,i,i,nt,nt
CCCn1c(SCC(=O)NC(=O)NC(C)(C)C)n[nH]c1=O,i,i,i,i,nt,nt
CCOC(=O)C1(Cc2ccccc2)CCN(Cc2cnn(-c3ccccc3)c2)CC1,i,i,i,i,nt,nt
Cc1ccc2c(c1)c(=O)c1c3n2CCN(C(=O)CCl)C3CC1 (stereo unspecified),nt,i,100,i,57,i
CCOC(=O)C1(Cc2cccc(Cl)c2)CCCN(C(=O)C2CC2)C1 (stereo unspecified),i,i,i,i,nt,nt
CCCCCCCCCCCCCCCC[n+]1cccc(C(=O)N(CC)CC)c1,108,i,100,i,79,115
CCCc1c(-c2ccc(O)cc2)nn(-c2ccc(O)cc2)c1-c1ccc(O)cc1,i,nt,nt,nt,nt,nt
Cc1nc(NC(=O)c2ccccc2)sc1C1(C)CC(c2c(Cl)cccc2Cl)=NO1 (stereo unspecified),i,nt,nt,nt,nt,nt
SMILES,CHOP inh,WT yeast gro inh,Lmaj promast,RAM inhibit,L major 1uM,CHOP inh conf
CCNC(=O)c1c(NC(C)=O)sc2c1CCCC2,i,i,i,i,nt,nt
COc1ccc(CNC(=S)Nc2ccc(F)c(Cl)c2)cc1,i,i,i,i,nt,nt
Cc1cccc(OCc2nnc(SCC(=O)Nc3cccc(C(=O)N4CCOCC4)c3)o2)c1C,i,i,i,i,nt,nt
NCC12CC3CC(C1)CC(c1ccc(Cl)cc1)(C3)C2,i,73.3,100.4,i,93.6,nt
O=C(Cc1ccccc1)NS(=O)(=O)c1ccc(N=NN2CCOCC2)cc1,i,i,i,i,nt,nt
CC(=O)Oc1ccccc1C1C[C@]2(C)CC(=O)NC2N1C(C)=O (stereo partly specified),i,i,i,i,nt,nt
CC(C)CC(NS(=O)(=O)c1ccccc1)C(=O)O (stereo unspecified),i,i,i,i,nt,nt
Cc1cc(C)c(COCc2cc(/C=N/O)c(C)cc2C)cc1/C=N/O,108,i,89,i,i,i
CCCn1c(/N=C/c2c[nH]c3ccccc23)nc2ccccc21,104.6,i,i,i,nt,i
CC(=O)n1cc([C@H]2C=C(C(=O)N3CCN(Cc4ccc5c(c4)OCO5)CC3)O[C@@H](OCCCCO)C2)c2ccccc21,i,i,i,i,nt,nt
CCOC(=O)c1cc(-c2ccc(N)cc2)sc1N,i,i,60.0,i,i,nt
CCc1ccc(NSc2ccccc2[N+](=O)[O-])cc1,102,80,99,i,71,i
Oc1ccccc1CN1CCCN(Cc2ccccc2O)C1,i,i,i,i,nt,nt
COc1cc2c(cc1C1NC(=S)NC(C)=C1C(=O)N(C)C)CCCC2 (stereo unspecified),i,i,i,i,nt,nt
O=C1C(Cl)=C(N2CCCCC2)C(=O)C(Cl)=C1c1cnc(N2CCCCC2)s1,nt,i,59,9.5,i,95
Cc1ccc(NCC(=O)N/N=C\C(Br)=C\c2ccccc2)cc1,110,i,68,i,i,i
Cc1ccccc1NC(=O)COC(=O)c1cc(=O)c2ccccc2o1,i,i,i,i,nt,nt
Cc1nc(N2CCN(c3ccccc3)CC2)[nH]c(=O)c1CCC(C)C,i,i,i,i,nt,nt
CC(=O)OC[C@H]1O[C@@H](O/N=C/C[C@@H]2C=C[C@H](OC(C)=O)[C@@H](COC(C)=O)O2)[C@H](OC(C)=O)[C@@H](OC(C)=O)[C@@H]1OC(C)=O,i,i,i,i,nt,nt
Cc1ccc(NC(=O)NC(=O)CN2C(=O)NC3(CCCCCCC3)C2=O)c(C)c1,105.0,i,i,i,nt,90.9
CCOC(=O)c1cc(-c2cc(OC)c(OC)c(OC)c2)nc2c1c(=O)[nH]c(=O)n2Cc1ccccc1,i,i,i,i,nt,nt
CCOc1ccc(N(CC)S(=O)(=O)c2ccc3c(c2)oc(=O)n3C)cc1,nt,i,57.2,i,i,nt
O=C(CN1CCc2ccccc2C1)N1CCN(S(=O)(=O)c2ccccc2)CC1,i,i,90,i,i,nt
COc1ccc(/C=C/c2cc[n+](C(=O)Cc3ccccc3)cc2)cc1,i,i,100.4,i,97.9,nt
Fc1cccc(-c2nnn3c2nc(Cl)c2ccccc23)c1,103,i,98,i,81,127
SMILES,CHOP inh,WT yeast gro inh,Lmaj promast,RAM inhibit,L major 1uM,CHOP inh conf
CCCCCCCCCCCCCCCC[n+]1ccc(/C=N/O)cc1,103,98,100,i,101,125
CS(=O)(=O)c1ccc(S(=O)CC(=O)OCc2ccccc2)c([N+](=O)[O-])c1 (stereo unspecified),107,i,57,i,i,128
COC(=O)c1ccc2c(c1)C(C)(C)C(/C=C/c1ccc(OC)c(OC)c1OC)=[N+]2C,nt,i,101,i,101,141
CCOC(=O)CN1C(=O)S/C(=C/c2ccc(OC)c([N+](=O)[O-])c2)C1=O,i,i,i,i,nt,nt
CC(O/N=C\c1ccccc1O)C(=O)Nc1ccccc1C(=O)N1CCOCC1 (stereo unspecified),i,i,i,i,nt,nt
O=[N+]([O-])c1ccccc1C1Nc2cccc3cccc(c23)N1,106,i,97,i,i,i
Cc1cc(C)nc(/N=c2/ssnc2Cl)c1,96,63,99,i,94,i
